Laboratory results: PubChem BioAssay (NCI)
The panel holds about 79,000 compounds, 15% with a hit somewhere; the sample as a whole holds those more often. Cut-off read from the data, not from the text of the source: active = growth inhibition above about 70%; inactive = the rest.

What was measured:
[1] = NCI Yeast Anticancer Drug Screen. Data for the rad50 strain (AID 155);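 note: 0% = growth of vehicle-only cultures of the same strain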; settings: S. cerevisiae rad50 strain growth inhibition; at 50.0 µM; stronger effect = higher value
Outline: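 Readout: growth inhibition relative to vehicle-treated cultures. Compound exposure was carried out in a genetically defined yeast strain deficient in DNA damage repair.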

[2] = NCI Yeast Anticancer Drug Screen. Data for the mec2-1 strain (AID 157); settings: S. cerevisiae mec2-1 strain, at 50.0 µM, stronger effect = higher value
Outline: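 Growth inhibition is read against vehicle-treated controls after compound exposure of the mec2-1 yeast strain, which is defective in DNA damage repair or cell cycle control.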

[3] = NCI Yeast Anticancer Drug Screen. Data for the sgs1 mgt1 strain (AID 161);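 note: 0% = growth of cultures given vehicle only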; settings: S. cerevisiae sgs1 mgt1 strain, at 50.0 µM, stronger effect = higher value
Outline: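 Growth of a repair-deficient yeast mutant was monitored after compound treatment and expressed as inhibition relative to vehicle-treated cultures.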

[4] = NCI Yeast Anticancer Drug Screen. Data for the cln2 rad14 strain (AID 165);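 note: 0% = growth equal to vehicle treated cultures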; settings: S. cerevisiae cln2 rad14 strain, at 50.0 µM, stronger effect = higher value
Outline: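 Growth inhibition, relative to vehicle-treated controls, is the read-out. The test organism is a yeast strain with defined genetic alterations, cln2 rad14.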

[5] = NCI Yeast Anticancer Drug Screen. Data for the bub3 strain (AID 167); settings: S. cerevisiae bub3 mutant strain, at 50.0 µM, stronger effect = higher value
Outline: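 Readout: yeast growth inhibition, expressed relative to vehicle-only wells. The test organism is a mutant strain from a panel with lesions in DNA repair or checkpoint genes.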

[6] = NCI Yeast Anticancer Drug Screen. Data for the mlh1 rad18 strain (AID 175); settings: S. cerevisiae mlh1 rad18 strain growth inhibition; at 50.0 µM; stronger effect = higher value
Outline: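 Cells of a genetically altered yeast strain, deficient in DNA damage repair, were treated with compound. Their growth was then compared with that of vehicle-treated cultures to give inhibition.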

Measured: growth inhibition

C=CC1=C(C)C2=NC1=CC1=NC(=CC3=C(C)C4=C(O)C(C(=O)OC)C(=C5NC(=C2)C(C)C5CCC(=O)OC/C=C(\C)CCCC(C)CCCC(C)CCCC(C)C)C4=N3)C(CC)=C1C (stereo not given)
inactive: [1] -17.7% | [2] -33.4% | [3] -49.8% | [4] 3.4% | [5] -29.1% | [6] -20.9%

COc1ccc(OC)c(N=Cc2ccc(C=Nc3cc(OC)ccc3OC)cc2)c1
inactive: [1] -8% | [2] -12.3% | [3] -10.6% | [4] 4.7% | [5] -9% | [6] -5.8%

CCc1ccc(/C(C#N)=C/c2ccc(N(C)CCC#N)cc2)cc1
inactive: [1] 10.8% | [2] 2.8% | [3] 18.8% | [4] 5% | [5] 16.9% | [6] -23.9%

O=C1OCC/C1=C\c1ccc(Br)cc1
inactive: [1] 7.2% | [2] -10.2% | [3] 3.3% | [4] -29.6% | [5] 7.5% | [6] -1.1%

CC1(C)C(=O)/C=C\C(=O)C(C)(C)C2=CC=C(O2)C(C)(C)C(=O)C(Br)C(Br)C(=O)C(C)(C)C2=CC=C1O2 (stereo not given)
inactive: [1] -20.4% | [2] -18.1% | [3] -68.5% | [4] 5.6% | [5] -34.9% | [6] -27.6%

c1ccc(-c2cc3nc4ccccc4nc3o2)cc1
inactive: [1] -6.65% | [2] -10.6% | [3] -13% | [4] 1.6% | [5] 2.15% | [6] -4.4%

NNc1nc(N2CCOCC2)c2[nH]cnc2n1
inactive: [1] -1.3% | [2] -5.45% | [3] 14.2% | [4] 4.5% | [5] -9.9% | [6] 4.75%

O=C(Cn1c2c(c3ccccc31)CCCC2)N1CCCCC1
inactive: [1] -40.5% | [2] -74% | [3] -31.2% | [4] -22.2% | [5] -8.6% | [6] -26.2%

COC(=N)/C(C#N)=N/C1OCC(O)C(O)C1O (stereo not given)
inactive: [1] 5.65% | [2] -21.1% | [3] 2.15% | [4] -31.6% | [5] 0.35% | [6] 0.45%

Cc1ccc(N=N/C(=N/NC(=O)c2cc(Cl)ccc2C(=O)c2ccccc2)c2ccc(N(CCC#N)CCC#N)cc2C)cc1
inactive: [1] -8.5% | [2] 2.5% | [3] -18.5% | [4] -2.1% | [5] -23.6% | [6] 5.2%

O=C1Nc2cc([N+](=O)[O-])c(Br)cc2C1=O
inactive: [1] 22.1% | [2] 27.4% | [3] 0.7% | [4] 14.9% | [5] 5.8% | [6] 12.1%

CC(SSc1ccc(C(C)(C)C)cc1)c1ccccc1 (stereo not given)
inactive: [1] 9.25% | [2] -14.2% | [3] -11.1% | [4] -35.4% | [5] 10.2% | [6] -1.4%

CCOC(=O)C(CCCBr)(C(=O)OCC)N1C(=O)c2ccccc2C1=O
inactive: [1] 20.8% | [2] -13.3% | [3] 10.9% | [4] 18.2% | [5] 31.8% | [6] 12.6%

CC1(C2(C)SCCS2)SCCS1
inactive: [1] 11.2% | [2] 2.9% | [3] -1% | [4] 11.2% | [5] -8.55% | [6] 10.5%

CN(C)[C@@H]1C(=O)C(C(=O)NCNc2cccc(C(=O)O)c2C(=O)O)=C(O)[C@@]2(O)C(=O)C3=C(O)c4c(O)cccc4[C@@](C)(O)[C@H]3C[C@@H]12
inactive: [1] 2.95% | [2] 6.45% | [3] 21.8% | [4] -17.2% | [5] -1.1% | [6] 31.4%

CC(=O)Nc1ccc(OCc2ccccc2)cc1[N+](=O)[O-]
inactive: [1] 20.5% | [2] -11.9% | [3] 9.75% | [4] 10.2% | [5] 6.85% | [6] 28.2%

Cc1ccc2c(c1)SN(CN1C(=O)c3ccccc3C1=O)N2
inactive: [1] -37.1% | [2] -43.6% | [3] -7.15% | [4] -19% | [5] -38.7% | [6] -28.9%

CC(C(O)C(F)(F)F)[N+](=O)[O-] (stereo not given)
inactive: [1] -1.7% | [2] -4.5% | [3] 8.65% | [4] -5.2% | [5] -2.05% | [6] 17.2%

CC1(C)C2C=CC1(C)C1(CC2)OCCO1 (stereo not given)
inactive: [1] 10.5% | [2] 17.5% | [3] -20.5% | [4] 20.8% | [5] -55.8% | [6] -115%

CC(C)CNC(=O)O
inactive: [1] 5.15% | [2] -7.1% | [3] -7.5% | [4] -6.15% | [5] -10.8% | [6] -4.75%

O=C1C(=O)c2ccc3c(c2-c2cc4c(cc21)OCO4)OCO3
inactive: [1] -5.55% | [2] -17.1% | [3] -14.9% | [4] -5.55% | [5] -27.5% | [6] 18%

COc1ccc2c(c1)C1Oc3ccccc3CC1(O)CO2 (stereo not given)
inactive: [1] 14.4% | [2] 6.75% | [3] 21.3% | [4] 26.5% | [5] -6.3% | [6] 51.5%

COC(=O)C1(C2CCCCCCC2=O)NC(=S)NC(=O)C1C#N (stereo not given)
inactive: [1] 4.35% | [2] -18.8% | [3] -28.1% | [4] 11.2% | [5] -24.9% | [6] -4.05%

O=C(O)CCC(=O)CCC(=O)c1ccc(O)c2ncccc12
inactive: [1] -6.55% | [2] 6.2% | [3] 16.8% | [4] 26.5% | [5] 16.2% | [6] 21.5%

C(=C\c1ccccc1)/C=N/N=C/C=C/c1ccccc1
inactive: [1] -5.5% | [2] -30.1% | [3] -10.9% | [4] -37% | [5] 4.45% | [6] -4%

CC(C)=CC(=O)OC1C2C(CC(C)C3C(O)CC(=O)C13C)OC(=O)C2C (stereo not given)
inactive: [1] -0.3% | [2] -44.3% | [3] -0.2% | [4] 17.8% | [5] -27.9% | [6] -16.9%

CCOC(=O)c1[nH]c(COC(C)=O)c2c1CCCCCCCCCC2
inactive: [1] -6.1% | [2] -9.75% | [3] 6.05% | [4] 41.2% | [5] 5% | [6] -12.3%

CCOC(=O)c1cc2c(oc1=O)-c1cc(C)ccc1OC2C (stereo not given)
inactive: [1] -9.45% | [2] -14.8% | [3] 8.75% | [4] -40.6% | [5] -38.4% | [6] 11.1%

Fc1c(F)c(F)c(CCc2c(F)c(F)c(F)c(F)c2F)c(F)c1F
inactive: [1] 11.2% | [2] -8.2% | [3] 15.9% | [4] -39.1% | [5] -41.4% | [6] 19.2%

CC1CC(C)(C)NC(c2ccccc2)O1 (stereo not given)
inactive: [1] 1.75% | [2] -5% | [3] 1.3% | [4] 10.1% | [5] -14.4% | [6] 29.4%

S=c1[nH]n(-c2ccccc2)c(=S)s1
inactive: [1] -28.7% | [2] -41.1% | [3] -4.95% | [4] -1.15% | [5] 15.3% | [6] -22.6%

CCOC(=O)Nc1cc(C(F)(F)F)ccc1F
inactive: [1] -14.8% | [2] -16.2% | [3] -14% | [4] -43.9% | [5] 3.95% | [6] -7.1%

O=C1OC2C(O1)C1(c3ccccc3)OC2(c2ccccc2)c2ccccc21 (stereo not given)
inactive: [1] -5.9% | [2] 19.2% | [3] 13.5% | [4] -57.2% | [5] 4.85% | [6] 45.1%

Cc1cc(=O)[nH]c(NNC(=S)NC2CCCCC2)n1
inactive: [1] -17.4% | [2] -41.8% | [3] 10.9% | [4] 2.85% | [5] -28.4% | [6] -18.6%

O=P(c1ccccc1)(c1ccccc1)C(O)c1cccs1 (stereo not given)
inactive: [1] 12.8% | [2] 2% | [3] 17.6% | [4] 15.5% | [5] 24.9% | [6] 18.8%

CC(=O)NCCSC(=O)CCCCCCCCC(=O)SCCNC(C)=O
inactive: [1] 11.8% | [2] -0.25% | [3] 27.2% | [4] 22.1% | [5] 6.55% | [6] 6.5%

CC(C)(C)C(=O)OCn1cc2c(=O)[nH]cnc2n1
inactive: [1] 11.9% | [2] 8.1% | [3] 28.6% | [4] -3.75% | [5] -8.7% | [6] 9.15%

CO/C=C/CCCO
inactive: [1] -14.8% | [2] -16.5% | [3] -14.8% | [4] 7.55% | [5] -3.55% | [6] -9.7%

CCOC(=O)C(=O)C(Cc1ccccc1)C(=O)OCC (stereo not given)
inactive: [1] 0.2% | [2] -3.95% | [3] 9.75% | [4] -46.5% | [5] 11.7% | [6] -7.2%

CCOC(=O)c1ccc(NC(=O)c2cnccn2)cc1
inactive: [1] -6.5% | [2] 0.3% | [3] -17.7% | [4] -15.4% | [5] -20.4% | [6] -2%
